# Assay results published in PubChem BioAssay AID449741 (Southern Research Specialized Biocontainment Screening …, 2010).
# Values without a mark were called inactive.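 The calls were made as follows: active = inhibition above 30% at one or more tested concentrations in the dose response; inactive = inhibition below 30% at every tested concentration.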
# Test: PhoP regulon inhibitors in S. Typhimurium, late-stage follow-up, GFP fluorescence, round 4, synthesized compounds (AID 449741)
# Conditions: S. Typhimurium PhoP-regulated promoter-GFP fluorescence, 4 h; series mostly up to 150 µM; inhibition: at the top concentration
row,Compound,inhibition [%]
1,S=C(NCc1ccc(Cl)cc1)NN1CCOCC1,28.7
2,S=C(NCc1ccc(Cl)cc1)Nc1ccccc1I,18.9
3,S=C(NCc1ccc(Cl)cc1)Nc1ccncn1,29.9
4,O=C(Nc1ccc(Cl)cc1)N1CCCN(Cc2cccc(Br)c2)C1,-26.9
5,CN1CCN(C(=S)NCc2ccc(Cl)cc2)CC1,-1.03
6,S=C(NCc1ccc(Cl)cc1)Nc1cccc(Br)c1,-24.5
7,S=C(NCc1ccc(Cl)cc1)NC1CCOCC1,-13.7
8,O=C(Nc1ccc(Cl)cc1)N1CCCN(Cc2cccc(F)c2)C1,-5.94
9,S=C(NCc1ccc(Cl)cc1)Nc1ccccn1,24.6
10,O=C(Nc1ccc(Cl)cc1)N1CCN(Cc2ccccc2F)C1,-1.2
11,FC(F)(F)c1ccccc1NC(=S)NCc1ccc(Cl)cc1,-11.8
12,S=C(NCc1ccccc1)NCc1ccc(Cl)cc1,-20.5
13,S=C(NCc1ccc(Cl)cc1)NC1CCCCC1,13.3
14,Cc1ccccc1NC(=O)N1CCCN(Cc2ccccc2F)C1,-9.77
15,COc1cccc(CNC(=S)Nc2ccncc2)c1,-30.7
16,S=C(NCc1ccc(Cl)cc1)Nc1ccccc1Br,15.6
17,N#Cc1ccc(CN2CCCN(C(=O)Nc3ccc(Cl)cc3)C2)cc1,-21.8
18,S=C(NCc1ccc(Cl)cc1)Nc1ccc(I)cc1,21
19,FC(F)(F)c1ccc(NC(=S)NCc2ccc(Cl)cc2)cc1,-9.89
20,O=C(NC1CCCCC1)N1CCCN(Cc2ccccc2F)C1,-4.34
